In the library only some 1.9% were active in any assay of this set; here they are far more common.
PP5 inh: PP5 phosphatase inhibitors, primary screen, biochemical, fluorescence; Serine/threonine-protein phosphatase 5 (Homo sapiens), P53041; purified PP5c, OMFP substrate fluorescence; inhibition, % at 6.7 µM; 320,000 tested, 0.18% active; AID 1987, 2009;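 active = inhibition above the campaign's mean inhibition across all tested compounds plus 3 SD, cut at about 9.5% in these data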;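 also: 0% = DMSO only and 100% = 100 µM cantharidin control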
PP1 inh: PP1-alpha phosphatase inhibitors, primary screen, counter-screen for PP5 inhibitor project, biochemical, fluorescence, OMFP substrate, single point | 320,000 tested, 0.9% active | inhibition, % at 6.7 µM | AID 2235, 2010 | Serine/threonine-protein phosphatase PP1-alpha catalytic subunit (Homo sapiens), P62136 | purified PP1alpha;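 active = inhibition above the mean inhibition of all tested compounds plus 3 SD, computed separately for each screening campaign, cut at about 15% in these data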
ATG4B inhibitor: ATG4B protease inhibitors, primary screen, biochemical, fluorescence, uHTS. inhibition, % at 8.33 µM. Cysteine protease ATG4B (Homo sapiens), Q9Y4P1. 340,000 tested, 0.51% active. ATG4B cleavage of LC3-PLA2, NBD-HPC fluorescence, 1 h. AID 504462, 2011; in the data active = inhibition above about 40%
Target sequence (Q9Y4P1 whole entry, looked up): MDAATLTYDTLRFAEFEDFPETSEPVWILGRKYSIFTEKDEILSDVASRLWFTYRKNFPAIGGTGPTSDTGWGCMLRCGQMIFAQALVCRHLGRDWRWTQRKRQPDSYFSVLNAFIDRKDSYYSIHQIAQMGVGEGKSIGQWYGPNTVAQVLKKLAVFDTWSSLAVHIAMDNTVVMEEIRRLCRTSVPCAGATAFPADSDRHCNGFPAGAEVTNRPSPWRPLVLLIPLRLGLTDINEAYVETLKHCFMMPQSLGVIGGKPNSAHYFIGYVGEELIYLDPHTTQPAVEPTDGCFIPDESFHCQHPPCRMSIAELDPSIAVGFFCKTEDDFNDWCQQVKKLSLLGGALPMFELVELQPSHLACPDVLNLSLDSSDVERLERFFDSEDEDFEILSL
Cardio protect: cardioprotection against H2O2-induced cell death, primary screen, uHTS, H9c2 cells, ATPLite luminescence. protection from H2O2 cell death, % at 20 µM. AID 588492, 2011. 360,000 tested, 0.63% active. H9c2 cardiomyocytes, H2O2 injury protection, 2 h;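 active = compounds giving at least 50% protection of heart cells from peroxide-induced death in the single-dose screen, raw or plate-pattern-corrected value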;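 also: 0% = DMSO wells with peroxide and 100% = DMSO wells without peroxide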
* = called active by the depositor; · = no result shown.

SMILES	PP5 inh	PP1 inh	ATG4B inhibitor	Cardio protect
CCC(=O)N1C(C(=O)N2CCCC2)CSC1c1ccc(OC)cc1 (centres undefined)	3	-3	-3	0
CN(CC(=O)Nc1c(Cl)cccc1Cl)C(=O)Cn1[nH]c(=O)c2ccccc2c1=O	0	2	-6	76*
CCOc1ccc(NC(=O)CN(C)C(=O)CCN2C(=O)C3CC=CCC3C2=O)cc1OCC (centres undefined)	-1	-6	7	4
Cc1nn2c(COc3ccc(NC(=O)C(C)C)cc3)nnc2c2ccccc12	2	0	1	4
CC(=O)c1ccc(-c2ccc(C(=O)Nc3nc(-c4ccccn4)cs3)o2)cc1	·	·	-8	99*
COc1ccc(N(CC(=O)Nc2ccc3c(c2)OCO3)S(=O)(=O)c2ccccc2)c(OC)c1	1	2	-12	54*
CC(Sc1nc2ccccc2c(=O)n1CC1CCCO1)C(=O)N(C)c1ccccc1 (centres undefined)	-1	-4	-13	24
OCCn1ccc(-c2ccccc2OCc2ccc(F)cc2)n1	1	1	1	-3
CC1(C)CC2CC(C)(CN2C(=O)COC(=O)c2n[nH]c(=O)c3ccccc23)C1 (centres undefined)	0	-2	1	60*
O=C(Oc1ccc(/C=N/O)cc1)c1ccccc1	2	-2	-3	-4
O=C(NCCN1CCN(c2ccccc2F)CC1)c1cccn2c(=O)c3ccccc3nc12	1	-2	-4	71*
CCN(Cc1ccccc1)C(c1ccc(C(F)(F)F)cc1)c1nnnn1C(C)(C)C (centres undefined)	0	15*	0	-26
CCOC(=O)C1=C(C)NC(C)=C(C(=O)OCCNC(=O)c2cccnc2)C1c1cccc([N+](=O)[O-])c1 (centres undefined)	3	-3	-2	69*
Cc1csc(SCc2nc3sc4c(c3c(=O)[nH]2)CCC4)n1	·	·	5	52*
CCOC(=O)C1=C(CC)Nc2ccccc2N=C1NC(=O)Nc1ccc(Cl)c(Cl)c1	4	10	62*	-18
Cc1ccc(N(CCC#N)C(=O)CSc2nc3ccccc3c(=O)[nH]2)cc1	0	0	-5	80*
COc1ccc(C2/C=C\CN(S(=O)(=O)c3cccc4cccnc34)CC(=O)N2Cc2ccc(F)cc2)cc1 (centres undefined)	3	6	-12	50*
COc1cccc(C(=O)Nc2ccc(NC(=O)c3ccco3)nc2)c1	-2	1	-3	2
O=C(O)c1ccccc1C(=O)NNc1ccc(Cl)cc1Cl	3	1	7	-2
CCN(c1ccccc1)S(=O)(=O)c1cccc(C(=O)NCC(c2cccs2)N2CCOCC2)c1 (centres undefined)	1	-8	-9	2
CSc1nc(NCC(C)O)c2c3c(sc2n1)CN(C)CC3 (centres undefined)	-2	-1	1	-2
O=c1c2ccccc2nc(-c2ccc(Cl)c(Cl)c2)n1O	1	-1	3	63*
COc1ccc(OC)c(/C=N/NC(=O)c2cc3c(OC)c(OC)ccc3[nH]2)c1	3	3	-30	90*
Cc1cc(N/N=C/c2ccccc2[N+](=O)[O-])nc(-n2nc(C)cc2C)n1	4	12	1	11
O=C(COC(=O)c1ccc(Cl)c(S(=O)(=O)N2CCOCC2)c1)NCc1ccco1	0	-8	-12	-4
SMILES	PP5 inh	PP1 inh	ATG4B inhibitor	Cardio protect
Cc1ccccc1C(=O)N1CCC(C(=O)NC2CCCC2)CC1	-1	0	-6	2
Cc1ccc(NC(=O)Cn2nnc(C(=O)Nc3ccc(C)c(C)c3)c2N)cc1	1	16*	-15	-7
Cc1nn(Cc2ccc(C(=O)N3CCN(C(=O)c4ccco4)CC3)o2)c(C)c1[N+](=O)[O-]	3	0	2	54*
O=C(CSc1nc2ccsc2c(=O)n1CC1CCC(C(=O)O)CC1)c1ccc(F)cc1 (centres undefined)	1	-5	6	7
COc1ccc(C(=O)N2CCN(c3cccc(Cl)c3)CC2)cc1	1	-3	-2	-4
CCc1cccc(C)c1NC(=O)CCNC(=O)c1cccc(C)c1	1	-4	0	1
NC(=O)c1cccc(N=Cc2cc(Cl)cc(Cl)c2O)c1	·	·	20	48
O=S(=O)(/N=C(/Sc1ccccc1)c1ccccc1)c1ccccc1	1	-3	7	52*
Cc1cccc(NC(=O)c2nc[nH]c2C(=O)NCCCNC(=O)c2[nH]cnc2C(=O)Nc2cccc(C)c2)c1	·	·	1	62*

Source: PubChem BioAssay
